Results filed as inconclusive are left out. The source made the active and inactive calls. Unless noted, the call rests on the fitted dose curve; in most records, active means well fitted curve in the direction sought with a large enough effect in the repeat runs; inconclusive means weak or mixed curves; inactive means no such curve, though single readings can be large; an effect the other way counts as inactive or inconclusive.
Key:
[1] = qHTS assay to identify small molecule antagonists of the thyroid receptor (TR) signaling pathway - cell viability counter screen (AID 743064); further: nearly all actives have a fitted effect of over 50% in size; further: potency means the concentration at half of the fitted maximal effect
In short: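 Same-well viability check: GH3.TRE-Luc cells stimulated with 1 nM T3 alongside test compound for 23.5 h, followed by CellTiter-Fluor fluorescence.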

[2] = qHTS assay to identify small molecule antagonists of the thyroid receptor (TR) signaling pathway (AID 743065); further: nearly all actives have a fitted effect of over 55% in size; further: potency means the concentration at half of the fitted maximal effect
In short: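 GH3.TRE-Luc rat pituitary cells (two TREs driving luciferase) were dosed with compound, then stimulated with 1 nM T3 (final) for 23.5 h at 37 C. ONE-Glo luminescence was the read-out, with CellTiter-Fluor fluorescence as the cytotoxicity counter-screen.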

[3] = system: thyroid hormone receptor (rat, GH3 cells); experiment: qHTS assay to identify small molecule agonists of the thyroid receptor (TR) signaling pathway (AID 743066; calls by dose curve)
[4] = molecular target: Estrogen receptor (Homo sapiens) (UniProt P03372); experiment: qHTS assay to identify small molecule agonists of the estrogen receptor alpha (ER-alpha) signaling pathway (AID 743075; calls by dose curve)
Chain of Estrogen receptor (Homo sapiens) (P03372 whole entry, looked up): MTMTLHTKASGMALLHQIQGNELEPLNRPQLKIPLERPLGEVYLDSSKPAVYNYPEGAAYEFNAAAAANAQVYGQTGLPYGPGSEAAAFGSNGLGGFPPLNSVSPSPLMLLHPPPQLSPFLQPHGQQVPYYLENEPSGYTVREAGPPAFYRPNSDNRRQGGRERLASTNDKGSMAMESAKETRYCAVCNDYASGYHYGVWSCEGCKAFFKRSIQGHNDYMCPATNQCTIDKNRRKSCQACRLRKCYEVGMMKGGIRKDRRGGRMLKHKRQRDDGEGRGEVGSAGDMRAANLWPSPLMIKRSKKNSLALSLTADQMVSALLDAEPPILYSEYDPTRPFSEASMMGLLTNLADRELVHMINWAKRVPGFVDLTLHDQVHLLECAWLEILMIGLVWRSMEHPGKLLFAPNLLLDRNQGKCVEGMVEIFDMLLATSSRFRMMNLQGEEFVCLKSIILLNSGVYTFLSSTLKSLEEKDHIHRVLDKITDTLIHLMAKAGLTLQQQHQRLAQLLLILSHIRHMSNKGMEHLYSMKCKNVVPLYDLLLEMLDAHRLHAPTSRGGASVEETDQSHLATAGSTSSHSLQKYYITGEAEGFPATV

[5] = molecular target: Estrogen receptor (Homo sapiens) (UniProt P03372); experiment: qHTS assay to identify small molecule agonists of the estrogen receptor alpha (ER-alpha) signaling pathway using the BG1 cell line (AID 743079); further: nearly all actives have a fitted effect of over 20% in size
[6] = qHTS assay to identify small molecule antagonists of the estrogen receptor alpha (ER-alpha) signaling pathway using the BG1 cell line (AID 743080; calls by dose curve;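 further: BG1 cells stimulated with 17beta-estradiol alongside compound; series mostly up to about 70 µM; nearly all actives have a fitted effect of over 25% in size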)
In short: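 BG1-Luc-4E2 cells (endogenous full-length ER-alpha, 4xERE luciferase) hormone-starved 5 days in charcoal-stripped FBS, plated 4,000/well for 24 h, then compound plus 17beta-estradiol for 21.5 h at 37 C; ONE-Glo luminescence read.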

[7] = qHTS assay to identify small molecule antagonists of the estrogen receptor alpha (ER-alpha) signaling pathway using the BG1 cell line - cell viability counter screen (AID 743081);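 further: compound given together with 17beta-estradiol as the ER stimulus; series mostly up to about 70 µM; nearly all actives have a fitted effect of over 45% in size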
Aromatase (Homo sapiens) = Aromatase (Homo sapiens) (UniProt P11511); experiment: qHTS assay to identify aromatase inhibitors (AID 743083); further: series mostly up to about 70 µM; nearly all actives have a fitted effect of over 55% in size
Chain of Aromatase (Homo sapiens) (P11511 whole entry, looked up): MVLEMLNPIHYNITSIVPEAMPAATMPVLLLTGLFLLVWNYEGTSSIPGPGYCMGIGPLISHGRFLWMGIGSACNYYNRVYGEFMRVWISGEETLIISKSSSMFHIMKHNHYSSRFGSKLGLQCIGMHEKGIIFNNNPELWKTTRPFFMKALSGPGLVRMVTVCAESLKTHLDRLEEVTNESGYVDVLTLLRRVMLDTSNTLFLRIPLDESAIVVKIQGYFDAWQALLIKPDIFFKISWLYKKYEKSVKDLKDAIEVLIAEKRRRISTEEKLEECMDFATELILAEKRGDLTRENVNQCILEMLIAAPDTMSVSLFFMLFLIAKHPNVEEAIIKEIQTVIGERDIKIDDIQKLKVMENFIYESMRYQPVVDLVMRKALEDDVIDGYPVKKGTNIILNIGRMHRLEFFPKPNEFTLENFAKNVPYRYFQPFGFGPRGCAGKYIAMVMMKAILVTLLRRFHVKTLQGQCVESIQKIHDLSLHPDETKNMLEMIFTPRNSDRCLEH

[8] = qHTS assay to identify aromatase inhibitors - cell viability counter screen (AID 743084);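 further: cells stimulated with testosterone during compound exposure; nearly all actives have a fitted effect of over 55% in size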
[9] = molecular target: Aryl hydrocarbon receptor (Homo sapiens) (UniProt P35869); experiment: qHTS assay to identify small molecule that activate the aryl hydrocarbon receptor (AhR) signaling pathway (AID 743085);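 further: HG2L7.5c1 human HepG2 liver cells with stably integrated DRE-driven firefly reporter; series mostly up to about 70 µM; nearly all actives have a fitted effect of over 15% in size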
Chain of Aryl hydrocarbon receptor (Homo sapiens) (P35869 whole entry, looked up): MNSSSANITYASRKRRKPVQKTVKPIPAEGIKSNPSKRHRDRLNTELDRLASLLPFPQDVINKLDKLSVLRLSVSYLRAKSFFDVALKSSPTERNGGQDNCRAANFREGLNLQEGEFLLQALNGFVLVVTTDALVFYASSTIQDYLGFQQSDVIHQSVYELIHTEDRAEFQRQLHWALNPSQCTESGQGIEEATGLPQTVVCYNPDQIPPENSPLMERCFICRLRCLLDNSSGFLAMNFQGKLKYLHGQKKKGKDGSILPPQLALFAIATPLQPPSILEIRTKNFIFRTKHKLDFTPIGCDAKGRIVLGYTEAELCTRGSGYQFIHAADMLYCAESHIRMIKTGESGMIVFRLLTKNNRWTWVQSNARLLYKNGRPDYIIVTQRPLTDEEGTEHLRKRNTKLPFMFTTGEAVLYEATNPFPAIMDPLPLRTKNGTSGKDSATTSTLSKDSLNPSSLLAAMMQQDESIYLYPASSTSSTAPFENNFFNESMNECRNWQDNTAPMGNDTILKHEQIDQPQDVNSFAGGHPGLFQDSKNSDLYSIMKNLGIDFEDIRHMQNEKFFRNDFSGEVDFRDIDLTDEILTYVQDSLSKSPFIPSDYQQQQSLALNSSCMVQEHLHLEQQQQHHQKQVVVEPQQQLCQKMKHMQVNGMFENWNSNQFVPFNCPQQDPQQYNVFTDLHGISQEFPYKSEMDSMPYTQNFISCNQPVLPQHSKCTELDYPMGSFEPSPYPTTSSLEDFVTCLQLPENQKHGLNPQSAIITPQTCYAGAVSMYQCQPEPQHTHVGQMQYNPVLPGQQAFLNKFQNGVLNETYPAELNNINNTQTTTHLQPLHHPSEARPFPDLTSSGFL
In short: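 Reporter assay in engineered HepG2 line HG2L7.5c1, whose plasmid carries twenty dioxin responsive elements upstream of firefly luciferase. Treatment lasted 24 h at 37C; ONE-Glo luminescence gauged induction.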

[10] = qHTS assay to identify small molecule that activate the aryl hydrocarbon receptor (AhR) signaling pathway - cell viability counter screen (AID 743086);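 further: HepG2 liver cells carrying the AhR DRE luciferase reporter; series mostly up to about 70 µM; nearly all actives have a fitted effect of over 45% in size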
In short: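 HepG2-AhR-luc (HG2L7.5c1) cells, 4000/well, treated 24 h at 37 C with compound; viability measured as CellTiter-Fluor fluorescence after 30 min in the same wells as the luciferase read.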

[11] = molecular target: Peroxisome proliferator-activated receptor gamma (Homo sapiens) (UniProt P37231); experiment: qHTS assay to identify small molecule antagonists of the peroxisome proliferator-activated receptor gamma (PPARg) signaling pathway (AID 743191; calls by dose curve; further: series mostly up to about 63 µM; nearly all actives have a fitted effect of over 30% in size)
Chain of Peroxisome proliferator-activated receptor gamma (Homo sapiens) (P37231 whole entry, looked up): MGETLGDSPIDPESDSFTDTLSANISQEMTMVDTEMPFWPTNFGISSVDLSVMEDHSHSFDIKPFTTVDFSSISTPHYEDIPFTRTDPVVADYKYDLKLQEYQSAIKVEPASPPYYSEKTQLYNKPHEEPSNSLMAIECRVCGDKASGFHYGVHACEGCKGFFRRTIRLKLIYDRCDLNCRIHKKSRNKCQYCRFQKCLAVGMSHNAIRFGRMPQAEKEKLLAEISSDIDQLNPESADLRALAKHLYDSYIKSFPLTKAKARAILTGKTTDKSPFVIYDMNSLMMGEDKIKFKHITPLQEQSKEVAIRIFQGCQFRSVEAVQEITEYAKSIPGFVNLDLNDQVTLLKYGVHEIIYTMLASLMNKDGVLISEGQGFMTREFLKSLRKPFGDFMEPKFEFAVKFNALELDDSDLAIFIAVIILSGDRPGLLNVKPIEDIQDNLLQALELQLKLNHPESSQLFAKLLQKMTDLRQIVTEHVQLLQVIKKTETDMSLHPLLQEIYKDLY
In short: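 GeneBLAzer PPARg UAS-bla HEK293H cells, 5 h post-plating, exposed to compounds 17 h at 37C. LiveBLAzer B/G FRET substrate added for 1 h at room temperature; beta-lactamase reporter read by fluorescence intensity.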

[12] = qHTS assay to identify small molecule antagonists of the peroxisome proliferator-activated receptor gamma (PPARg) signaling pathway - cell viability counter screen (AID 743194); further: nearly all actives have a fitted effect of over 55% in size
In short: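 Cytotoxicity counter screen in PPARg-bla HEK293H cells, same wells as reporter assay. Compounds plus 50 nM rosiglitazone (final) for 17 h at 37 C, then viability read by CellTiter-Glo luminescence.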

[13] = qHTS assay for small molecule agonists of the antioxidant response element (ARE) signaling pathway - cell viability counter screen (AID 743203; calls by dose curve; further: nearly all actives have a fitted effect of over 55% in size)
In short: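 Compounds in DMSO were pinned onto ARE-bla HepG2 cells plated 5 hrs earlier at 2,000 cells/well. Sixteen hours later at 37C/5% CO2, CellTiter-Glo was added and luminescence measured after 30 min at room temperature.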

[14] = qHTS assay for small molecule activators of the heat shock response signaling pathway - cell viability counter screen (AID 743209); further: nearly all actives have a fitted effect of over 50% in size
In short: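 Counter screen for cytotoxicity in HeLa HSE-bla reporter cells. Treatment was 5 h at 37 C; viability was detected by luminescent ATP assay (CellTiter-Glo) in the same wells as the beta-lactamase read.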

[15] = qHTS assay for small molecule activators of the heat shock response signaling pathway (AID 743210; active means well fitted activation curve with a large enough effect in the signal ratio in the repeat runs, with a control signal flat, not every such curve was filed as active; the % refers to the signal ratio; further: series mostly up to about 63 µM)
In short: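 HSE-bla HeLa cells (beta-lactamase reporter under heat shock response elements), plated overnight, then exposed to compounds 5 h at 37 C; LiveBLAzer B/G FRET substrate added, 2.5 h at room temperature, fluorescence intensity read.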

[16] = molecular target: Estrogen receptor (Homo sapiens) (UniProt P03372); experiment: qHTS assay to identify small molecule antagonists of the estrogen receptor alpha (ER-alpha) signaling pathway (AID 743069; active means well fitted curve in the direction sought with a large enough effect in the signal ratio in the repeat runs, not every such curve was filed as active; the % refers to the signal ratio)
In short: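 HEK293 ER-alpha-UAS-bla GripTite cells, held overnight in 2% charcoal-stripped FBS, 5,000 cells/well, preincubated 4 h, then compound plus 17beta-estradiol for 18 h at 37C. Beta-lactamase read by LiveBLAzer B/G FRET substrate, 2 h at room temperature.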

[17] = qHTS assay to identify small molecule antagonists of the estrogen receptor alpha (ER-alpha) signaling pathway - cell viability counter screen (AID 743074; calls by dose curve;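 further: HEK293 cells carrying ER-alpha-UAS-bla reporter stimulated with 17beta-estradiol; nearly all actives have a fitted effect of over 45% in size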)
[18] = qHTS assay for small molecule agonists of the antioxidant response element (ARE) signaling pathway (AID 743202; active means well fitted activation curve with a large enough effect in the signal ratio in the repeat runs, not every such curve was filed as active; the % refers to the signal ratio; further: potency means the concentration at half of the fitted maximal effect)
In short: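 ARE-bla HepG2 cells (beta-lactamase reporter under the antioxidant response element), plated 5 hours, then exposed to compounds 16 hours at 37 C. LiveBLAzer B/G FRET substrate added for 2 hours at room temperature; fluorescence intensity read.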

[19] = molecular target: Peroxisome proliferator-activated receptor gamma (Homo sapiens) (UniProt P37231); experiment: qHTS assay to identify small molecule agonists of the peroxisome proliferator-activated receptor gamma (PPARg) signaling pathway (AID 743094; active means well fitted activation curve with a large enough effect in the signal ratio in the repeat runs, not every such curve was filed as active; the % refers to the signal ratio)
In short: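 Following 5 h plating at 37C, PPARg-bla HEK293H cells receive compound or DMSO for 17 h; fluorescence intensity is recorded after LiveBLAzer B/G loading for 1 h at room temperature.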
On the % scale 0 is the no-effect control and ±100 the full control effect.

CC1(C)CC(OC(=O)CCCCCCCCC(=O)OC2CC(C)(C)NC(C)(C)C2)CC(C)(C)N1
inactive: outcome [3] | Potency [4] | Potency [5] | outcome [6] | Potency [7] | outcome (Aromatase (Homo sapiens)) | Potency [8] | Potency [9] | Potency [10] | outcome [11] | outcome [12] | outcome [13] | Potency [14] | outcome [15]
active: Potency [1] 2.96 µM | Potency [2] 5.91 µM

O=C(CN1CCNCC1)NC1CCCCC1
inactive: Potency [1] | outcome [16] | outcome [17] | Potency [4] | Potency [5] | outcome [6] | Potency [7] | outcome (Aromatase (Homo sapiens)) | Potency [8] | Potency [9] | Potency [10] | outcome [11] | outcome [12] | Potency [18] | outcome [13] | outcome [15]

CC(Oc1cc(Cl)ccc1Cl)C(=O)O (centres undefined)
inactive: Potency [1] | Potency [2] | outcome [3] | outcome [17] | Potency [7] | outcome (Aromatase (Homo sapiens)) | Potency [9] | Potency [10] | Potency [19] | outcome [11] | outcome [12] | outcome [13] | Potency [14] | outcome [15]

C/C=C(\C)C(C)=O
inactive: Potency [1] | outcome [16] | outcome [17] | Potency [4] | Potency [5] | outcome [6] | Potency [7] | outcome (Aromatase (Homo sapiens)) | Potency [8] | Potency [9] | Potency [10] | Potency [19] | outcome [11] | outcome [12] | Potency [18] | outcome [13] | Potency [14] | outcome [15]

C=C(C)[C@@H]1CC=C(C)CC1
inactive: Potency [1] | outcome [16] | outcome [17] | Potency [4] | outcome [6] | Potency [7] | outcome (Aromatase (Homo sapiens)) | Potency [8] | Potency [9] | Potency [10] | outcome [13] | Potency [14] | outcome [15]

N[C@@H](Cc1ccc(O)cc1)C(=O)O
inactive: Potency [1] | Potency [2] | outcome [3] | outcome [17] | Potency [7] | outcome (Aromatase (Homo sapiens)) | Potency [8] | Potency [10] | Potency [19] | activity change, negative = cytotoxicity [12] 3.31% [at 13.2 µM] | viability change, negative = cytotoxic [13] 19.5% [at 8.36 µM] | activity change, negative = cytotoxicity [14] -1.43% [at 13.2 µM] | activation [15] 0.612% [at 13.2 µM]

CC(=O)C1C(=O)C=C(C)OC1=O (centres undefined)
inactive: Potency [1] | Potency [2] | outcome [3] | Potency [4] | Potency [5] | outcome [6] | Potency [7] | outcome (Aromatase (Homo sapiens)) | Potency [8] | Potency [10] | Potency [19] | outcome [12] | outcome [13] | outcome [15]

CC(C)OC(=O)OCOP(=O)(CO[C@H](C)Cn1cnc2c(N)ncnc21)OCOC(=O)OC(C)C
active: Potency [18] 11.9 µM
inactive: Potency [1] | outcome [3] | outcome [16] | outcome [17] | Potency [4] | Potency [5] | outcome [6] | Potency [7] | Potency [8] | Potency [9] | Potency [10] | Potency [19] | outcome [11] | outcome [12] | outcome [13] | Potency [14] | outcome [15]

CC(=O)O[C@H]1C[C@@H]2CC[C@@]1(C)C2(C)C
inactive: Potency [1] | outcome [17] | Potency [7] | outcome (Aromatase (Homo sapiens)) | Potency [8] | Potency [9] | Potency [10] | Potency [19] | outcome [11] | outcome [12] | outcome [13] | outcome [15]
